The whole screen tested about 5,500 compounds, of which about 2,000 (36%) were called active. Not shown: some 18% with an inconclusive outcome. Rule as the data show it: active = normalized growth mostly below about 0.91 (no sharp cut-off); inconclusive = no clear call, values can overlap the other calls; inactive = mostly above about 0.92. The list shows a part of the results.
Assay: chemical genetic growth profiling, strain panel (AID 1159580);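 also: tested at 20 µM; growth read once vehicle control cultures reached saturation at 30 °C; 1 = growth at the plate median or of vehicle wells; lower values mean less growth of the strain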
Settings: S. cerevisiae deletion strains, growth OD
[1] = locus YDL101C, strain DUN1, stronger effect = lower value
[2] = locus YHR030C, strain SLT2, stronger effect = lower value
[3] = locus YJL187C, strain SWE1, stronger effect = lower value
[4] = locus YHR079C, strain IRE1, stronger effect = lower value
[5] = locus YJL095W, strain BCK1, stronger effect = lower value
[6] = locus YJR066W, strain TOR1, stronger effect = lower value
[7] = locus YLR113W, strain HOG1, stronger effect = lower value
[8] = locus YNL183C, strain NPR1, stronger effect = lower value
[9] = locus YOR231W, strain MKK1, stronger effect = lower value
[10] = locus YPL256C, strain CLN2, stronger effect = lower value

Measured: normalized growth

O=C1NC2CC2N1C(=O)OCc1ccccc1 (configuration not stated)
inactive: locus YAL013W, strain DEP1, stronger effect = lower value 1 | locus YBR229C, strain ROT2, stronger effect = lower value 1 | [1] 1.01 | locus YDR150W, strain NUM1, stronger effect = lower value 1.02 | locus YEL061C, strain CIN8, stronger effect = lower value 0.956 | locus YGR078C, strain PAC10, stronger effect = lower value 1.01 | [2] 1.06 | locus YHR087W, strain rtc3, stronger effect = lower value 0.969 | [3] 0.991 | locus YJR043C, strain POL32, stronger effect = lower value 0.993 | locus YJR075W, strain HOC1, stronger effect = lower value 1.01 | locus YLR039C, strain RIC1, stronger effect = lower value 0.99 | locus YLR058C, strain SHM2 (second series), stronger effect = lower value 0.995 | locus YLR085C, strain ARP6, stronger effect = lower value 0.978 | locus YLR262C, strain YPT6, stronger effect = lower value 1.02 | locus YML094W, strain GIM5, stronger effect = lower value 0.992 | locus YMR219W, strain ESC1, stronger effect = lower value 1 | locus YMR263W, strain SAP30, stronger effect = lower value 0.978 | locus YNL153C, strain GIM3, stronger effect = lower value 1.01 | locus YNL298W, strain CLA4 (second series), stronger effect = lower value 0.954 | locus YNL322C, strain KRE1, stronger effect = lower value 1 | locus YNR030W, strain Alg12, stronger effect = lower value 0.988 | locus YPL055C, strain LGE1, stronger effect = lower value 0.99 | locus YPL241C, strain CIN2, stronger effect = lower value 1.01 | locus YPR135W, strain CTF4, stronger effect = lower value 1.03

O=C(OOC(=O)c1ccccc1)c1ccccc1
active: [2] 0.842 | [4] 0.799 | [5] 0.812 | [6] 0.82 | [7] 0.642 | [8] 0.773 | [9] 0.792 | [10] 0.773
inactive: locus YAL021C, strain ccr4, stronger effect = lower value 0.969 | locus YAL026C, strain drs2, stronger effect = lower value 0.952 | locus YAL030W, strain snc1, stronger effect = lower value 0.976 | locus YBL061C, strain skt5, stronger effect = lower value 0.962 | locus YBR009C, strain hhf1, stronger effect = lower value 0.96 | locus YBR023C, strain chs3, stronger effect = lower value 0.977 | locus YBR171W, strain sec66, stronger effect = lower value 0.948 | locus YBR231C, strain swc5, stronger effect = lower value 0.978 | locus YBR279W, strain paf1, stronger effect = lower value 0.991 | locus YCL011C, strain gbp2, stronger effect = lower value 0.962 | locus YCL016C, strain dcc1, stronger effect = lower value 0.956 | locus YCL061C, strain MRC1, stronger effect = lower value 0.96 | locus YCL069W, strain vba3, stronger effect = lower value 0.993 | locus YCR088W, strain abp1, stronger effect = lower value 0.998 | locus YDL005C, strain med2, stronger effect = lower value 0.977 | locus YDL040C, strain nat1, stronger effect = lower value 0.992 | locus YDR001C, strain nth1, stronger effect = lower value 0.976 | locus YDR069C, strain doa4, stronger effect = lower value 0.965 | locus YDR137W, strain rgp1, stronger effect = lower value 0.959 | locus YDR159W, strain sac3, stronger effect = lower value 0.94 | locus YDR195W, strain ref2 1.01 | locus YDR297W, strain sur2, stronger effect = lower value 0.982 | locus YDR334W, strain swr1, stronger effect = lower value 0.92 | locus YDR335W, strain msn5, stronger effect = lower value 0.986 | locus YDR392W, strain spt3, stronger effect = lower value 0.933 | locus YEL003W, strain gim4, stronger effect = lower value 0.989 | locus YEL037C, strain rad23, stronger effect = lower value 0.977 | locus YEL061C, strain CIN8 (second series), stronger effect = lower value 0.985 | locus YER015W, strain faa2, stronger effect = lower value 0.959 | locus YER016W, strain bim1, stronger effect = lower value 0.993 | locus YER111C, strain swi4, stronger effect = lower value 0.972 | locus YER155C, strain BEM2 (second series), stronger effect = lower value 0.971 | locus YFR010W, strain ubp6, stronger effect = lower value 0.948 | locus YGL167C, strain pmr1, stronger effect = lower value 0.965 | locus YGL173C, strain kem1, stronger effect = lower value 0.956 | locus YGL227W, strain vid30, stronger effect = lower value 0.981 | locus YGL240W, strain doc1, stronger effect = lower value 0.989 | locus YGL253W, strain hxk2, stronger effect = lower value 0.96 | locus YHR013C, strain ard1, stronger effect = lower value 0.959 | locus YHR027C, strain rpn1, stronger effect = lower value 0.95 | locus YHR142W, strain chs7, stronger effect = lower value 0.95 | locus YJL092W, strain hpr5, stronger effect = lower value 0.97 | locus YJL095W, strain BCK1 (second series), stronger effect = lower value 0.993 | locus YJL115W, strain asf1, stronger effect = lower value 0.95 | locus YJL129C, strain trk1, stronger effect = lower value 0.991 | locus YJL154C, strain vps35, stronger effect = lower value 0.984 | locus YJL164C, strain tpk1, stronger effect = lower value 0.983 | locus YJL166W, strain qcr8, stronger effect = lower value 0.964 | [3] 0.981 | locus YKL160W, strain elf1, stronger effect = lower value 0.969 | locus YKR026C, strain gcn3, stronger effect = lower value 0.979 | locus YKR091W, strain srl3, stronger effect = lower value 0.976 | locus YLL001W, strain dnm1, stronger effect = lower value 0.941 | locus YLL026W, stronger effect = lower value 0.974 | locus YLL041C, strain sdh2, stronger effect = lower value 0.968 | locus YLR027C, strain aat2, stronger effect = lower value 0.961 | locus YLR221C, strain rsa3, stronger effect = lower value 0.93 | locus YLR258W, strain gsy2, stronger effect = lower value 0.991 | locus YLR262C, strain YPT6 (second series), stronger effect = lower value 0.976 | locus YLR320W, strain mms22, stronger effect = lower value 0.95 | locus YLR342W, strain FKS1, stronger effect = lower value 0.971 | locus YLR357W, strain rsc2, stronger effect = lower value 0.975 | locus YLR370C, strain arc18, stronger effect = lower value 0.954 | locus YLR384C, strain iki3, stronger effect = lower value 0.954 | locus YML120C, strain ndi1, stronger effect = lower value 0.944 | locus YMR058W, strain fet3, stronger effect = lower value 0.953 | locus YMR125W, strain sto1, stronger effect = lower value 0.979 | locus YMR129W, stronger effect = lower value 0.998 | locus YMR205C, strain PFK2, stronger effect = lower value 0.949 | locus YMR231W, strain pep5, stronger effect = lower value 0.984 | locus YNL071W, strain lat1, stronger effect = lower value 0.981 | locus YNL209W, strain ssb2, stronger effect = lower value 0.981 | locus YNL248C, strain rpa49, stronger effect = lower value 0.957 | locus YNL322C, strain KRE1 (second series), stronger effect = lower value 0.941 | locus YNR049C, strain mso1, stronger effect = lower value 0.959 | locus YOR001W, strain rrp6, stronger effect = lower value 0.982 | locus YOR070C, strain gyp1, stronger effect = lower value 0.981 | locus YOR080W, strain dia2, stronger effect = lower value 0.961 | locus YOR083W, strain WHI5, stronger effect = lower value 0.965 | locus YOR106W, strain vam3, stronger effect = lower value 0.926 | locus YOR265W, strain rbl2, stronger effect = lower value 0.98 | locus YOR270C, strain vph1, stronger effect = lower value 0.973 | locus YOR290C, strain snf2, stronger effect = lower value 0.917 | locus YPL051W, strain arl3, stronger effect = lower value 0.97 | locus YPL078C, strain atp4, stronger effect = lower value 0.966 | locus YPL106C, strain sse1, stronger effect = lower value 0.977 | locus YPL240C, strain hsp82, stronger effect = lower value 0.982

N#CSCC(=O)c1ccccc1
active: locus YAR019C, strain CDC15, stronger effect = lower value 0.0948 | locus YBL105C, strain PKC1, stronger effect = lower value 0.0869 | locus YBR135W, strain CKS1, stronger effect = lower value 0.0998 | locus YBR136W, strain MEC1, stronger effect = lower value 0.0968 | locus YBR160W, strain CDC28, stronger effect = lower value 0.101 | locus YDL017W, strain CDC7, stronger effect = lower value 0.092 | locus YDL028C, strain MPS1, stronger effect = lower value 0.108 | [1] 0.159 | locus YDL108W, strain KIN28, stronger effect = lower value 0.107 | locus YDL214C, strain PRR2, stronger effect = lower value 0.125 | locus YDR052C, strain DBF4, stronger effect = lower value 0.273 | locus YDR477W, strain SNF1, stronger effect = lower value 0.107 | locus YER123W, strain YCK3, stronger effect = lower value 0.121 | locus YER133W, strain GLC7, stronger effect = lower value 0.12 | locus YFL009W, strain cdc4, stronger effect = lower value 0.104 | locus YFL029C, strain CAK1, stronger effect = lower value 0.0973 | locus YFR003C, strain YPI1, stronger effect = lower value 0.0991 | locus YFR019W, strain FAB1, stronger effect = lower value 0.0919 | locus YGR040W, strain KSS1, stronger effect = lower value 0.119 | locus YGR052W, strain FMP48, stronger effect = lower value 0.127 | locus YGR092W, strain DBF2, stronger effect = lower value 0.0982 | [2] 0.111 | [4] 0.107 | locus YHR082C, strain KSP1, stronger effect = lower value 0.145 | locus YHR205W, strain SCH9, stronger effect = lower value 0.00392 | locus YIL147C, strain SLN1, stronger effect = lower value 0.0993 | [5] 0.101 | locus YJL128C, strain PBS2, stronger effect = lower value 0.499 | locus YJL157C, strain FAR1, stronger effect = lower value 0.0986 | locus YJR016C, strain ILV3, stronger effect = lower value 0.0975 | locus YJR066W, strain TOR1 (second series), stronger effect = lower value 0.101 | [6] 0.122 | locus YKL048C, strain ELM1, stronger effect = lower value 0.154 | locus YKL067W, strain YNK1, stronger effect = lower value 0.119 | locus YKL101W, strain HSL1, stronger effect = lower value 0.115 | locus YKL193C, strain SDS22, stronger effect = lower value 0.105 | locus YKL203C, strain TOR2, stronger effect = lower value 0.112 | [7] 0.147 | locus YLR133W, strain CKI1, stronger effect = lower value 0.0895 | locus YLR403W, strain SFP1, stronger effect = lower value 0.0174 | locus YML070W, strain DAK1, stronger effect = lower value 0.126 | locus YMR001C, strain CDC5, stronger effect = lower value 0.0981 | locus YMR205C, strain PFK2 (second series), stronger effect = lower value 0.095 | locus YMR277W, strain FCP1, stronger effect = lower value 0.0965 | locus YNL006W, strain LST8, stronger effect = lower value 0.0939 | locus YNL020C, strain ARK1, stronger effect = lower value 0.0915 | locus YNL161W, strain CBK1, stronger effect = lower value 0.0943 | [8] 0.13 | locus YNL207W, strain RIO2, stronger effect = lower value 0.121 | locus YNL222W, strain SSU72, stronger effect = lower value 0.0984 | locus YNL307C, strain MCK1 (second series), stronger effect = lower value 0.0995 | locus YOL078W, strain AVO1, stronger effect = lower value 0.107 | locus YOL136C, strain PFK27, stronger effect = lower value 0.14 | locus YOR061W, strain CKA2, stronger effect = lower value 0.158 | locus YOR119C, strain RIO1, stronger effect = lower value 0.132 | [9] 0.118 | locus YOR329C, strain SCD5, stronger effect = lower value 0.0919 | locus YPL031C, strain PHO85, stronger effect = lower value 0.107 | locus YPL153C, strain RAD53, stronger effect = lower value 0.117 | locus YPL204W, strain HRR25, stronger effect = lower value 0.109 | locus YPL209C, strain IPL1, stronger effect = lower value 0.0967 | [10] 0.135 | locus YPR025C, strain CCL1, stronger effect = lower value 0.0952 | locus YPR106W, strain ISR1, stronger effect = lower value 0.469 | locus YPR111W, strain DBF20, stronger effect = lower value 0.505 | strain NNK1, stronger effect = lower value 0.0857 | strain TSCII, stronger effect = lower value 0.0982

— PubChem BioAssay AID1159580 (chemical genetic matrix, 2015)
